Results taken from PubChem BioAssay (Tox21).
Inconclusive results are not listed. Active and inactive are the calls of the source. Calls follow the shape of the dose curve; as a rule, active = well fitted curve in the direction sought with a large enough effect in the repeat runs; inconclusive = weak or mixed curves; inactive = no such curve, though single readings can be large; an effect the other way counts as inactive or inconclusive.

How the values were obtained:
[1] = Human pregnane X receptor (PXR) small molecule agonists, qHTS cell viability counter screen (AID 1346977); also: nearly all actives have a fitted effect of over 50% in size; also: potency is read from the fitted curve at half-maximal effect
Method in brief: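 PXR-Luc HepG2 cells in medium with 5% charcoal-stripped FBS were pre-incubated 5hr, then exposed to compounds for 24hr at 37C. Viability was read in the same wells by CellTiter-Fluor fluorescence, reagent added after 23hr with a 1hr incubation.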

[2] = Caspase-3/7 induction in HepG2 cells by small molecules, qHTS assay (AID 1346978); also: nearly all actives have a fitted effect of over 15% in size
Method in brief: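 Wild-type HepG2 cells (2,000/well) were settled 5 h at 37 C, 5% CO2, then exposed to compounds in DMSO for 17 h. Caspase-3/7 activity was read by luminescence 30 min after adding Caspase-Glo 3/7 reagent at room temperature.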

[3] = Caspase-3/7 induction in CHO-K1 cells by small molecules, qHTS cell viability counter screen (AID 1346979); also: nearly all actives have a fitted effect of over 35% in size; also: potency is read from the fitted curve at half-maximal effect
Method in brief: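 Wild-type CHO-K1 cells were seeded at 1,500 per well, rested 5hr at 37 C, then exposed to compounds in DMSO. After 16hr, CellTiter-Fluor reagent was added and fluorescence read 1hr later as the viability measure.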

[4] = Caspase-3/7 induction in CHO-K1 cells by small molecules, qHTS assay (AID 1346980); also: nearly all actives have a fitted effect of over 15% in size
Method in brief: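 Wild-type cells were seeded at 1,500 per well and settled 5 hr at 37 C, 5% CO2, then exposed to DMSO-dissolved compounds for 17 hr. Caspase-Glo 3/7 reagent was added, and luminescence was read after 30min at room temperature.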

[5] = Caspase-3/7 induction in HepG2 cells by small molecules, qHTS cell viability counter screen (AID 1346981); also: series mostly up to about 92 µM; nearly all actives have a fitted effect of over 30% in size
Method in brief: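 Counter screen for cytotoxicity: HepG2 exposed 16 hr to compounds, then CellTiter-Fluor viability signal (fluorescence, 1 hr reagent incubation).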

[6] = target: Nuclear receptor subfamily 1 group I member 2 (Homo sapiens) (UniProt O75469); experiment: Human pregnane X receptor (PXR) small molecule agonists, qHTS assay (AID 1346982); also: nearly all actives have a fitted effect of over 35% in size; also: potency is read from the fitted curve at half-maximal effect
Method in brief: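 Luminescence (ONE-Glo, 30 min RT) after 24 hr compound exposure of PXR-Luc HepG2 cells; cells rested 5 hr post-plating in 5% charcoal-stripped FBS medium.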

[7] = target: Cytochrome P450 2D6 (Homo sapiens) (UniProt P10635); experiment: Cytochrome P450 Family 2 Subfamily D Member 6 (CYP2D6) small molecule antagonists: luciferase reporter qHTS assay (AID 1671196); also: nearly all actives have a fitted effect of over 50% in size; also: potency is read from the fitted curve at half-maximal effect; as to activity change, negative = inhibition: series mostly up to about 120 µM
Method in brief: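 Inhibition of CYP2D6 was gauged by loss of luminescence, since light produced tracks the luciferin generated from a proluciferin substrate. A 10 min room-temperature preincubation preceded 1 h NADPH-supported turnover.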

[8] = target: Nuclear receptor subfamily 1 group I member 2 (Rattus norvegicus) (UniProt Q9R1A7); experiment: Rat pregnane X receptor (rPXR) activation by small molecules, qHTS assay (AID 1346983); details: rPXR luciferase reporter cells, One-Glo luminescence, 24 h; max activation: active compounds read high; also: nearly all actives have a fitted effect of over 20% in size
Method in brief: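 Cell-based rPXR luciferase reporter assay, 2,000 cells per well, rested 5hr at 37 C before compound addition in DMSO, then 24 hr at 37 C. One-Glo reagent was added and luminescence read after 30 min at room temperature.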

[9] = target: Nuclear receptor subfamily 1 group I member 2 (Homo sapiens) (UniProt O75469); experiment: CYP3A4 induction through human pregnane X receptor (PXR) by small molecules, qHTS assay (AID 1346984); also: nearly all actives have a fitted effect of over 40% in size
Method in brief: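 DPX-2 reporter cells; 24h cpd, 37C; Luciferin-IPA 3uM final x3h; One-Glo 30 min RT; lumi read.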

[10] = target: Nuclear receptor subfamily 1 group I member 2 (Homo sapiens) (UniProt O75469); experiment: Human pregnane X receptor (PXR) activation by small molecules, qHTS assay (AID 1346985); also: nearly all actives have a fitted effect of over 40% in size
Method in brief: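 DPX-2 cells (HepG2 co-transfected with a PXR response element and a CYP3A4-promoter luciferase construct) were seeded at 2,000 per well, rested 5 hr at 37C, then exposed to DMSO-dissolved compounds for 24 hr. Activation was read as luciferase luminescence.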
% is scaled to controls: 0 for no effect and ±100 for the full control effect.

Sequence of Nuclear receptor subfamily 1 group I member 2 (Rattus norvegicus) (Q9R1A7 whole entry, looked up): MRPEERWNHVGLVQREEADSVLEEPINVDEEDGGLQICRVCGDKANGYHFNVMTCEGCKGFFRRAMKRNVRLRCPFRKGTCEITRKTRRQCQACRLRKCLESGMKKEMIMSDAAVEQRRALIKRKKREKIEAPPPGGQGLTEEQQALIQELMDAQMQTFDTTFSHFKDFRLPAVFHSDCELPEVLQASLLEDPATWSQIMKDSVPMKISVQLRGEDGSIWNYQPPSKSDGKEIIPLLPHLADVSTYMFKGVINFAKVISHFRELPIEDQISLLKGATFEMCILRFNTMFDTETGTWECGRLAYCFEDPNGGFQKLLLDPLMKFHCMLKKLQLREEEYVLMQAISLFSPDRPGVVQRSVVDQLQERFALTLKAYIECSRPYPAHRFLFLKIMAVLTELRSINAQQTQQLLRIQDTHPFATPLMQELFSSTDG
Sequence of Nuclear receptor subfamily 1 group I member 2 (Homo sapiens) (O75469 whole entry, looked up): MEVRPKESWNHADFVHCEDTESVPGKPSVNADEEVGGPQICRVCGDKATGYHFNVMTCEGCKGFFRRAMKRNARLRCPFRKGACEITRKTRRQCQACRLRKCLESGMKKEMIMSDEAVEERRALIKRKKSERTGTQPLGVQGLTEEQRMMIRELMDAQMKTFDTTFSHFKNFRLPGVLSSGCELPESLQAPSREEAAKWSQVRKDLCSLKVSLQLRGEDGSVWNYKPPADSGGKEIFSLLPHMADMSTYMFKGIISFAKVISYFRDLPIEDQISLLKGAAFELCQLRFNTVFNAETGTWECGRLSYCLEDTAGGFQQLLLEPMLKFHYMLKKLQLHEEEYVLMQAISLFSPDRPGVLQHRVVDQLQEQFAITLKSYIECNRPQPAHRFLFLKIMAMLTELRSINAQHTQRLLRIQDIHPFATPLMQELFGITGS
Sequence of Cytochrome P450 2D6 (Homo sapiens) (P10635 whole entry, looked up): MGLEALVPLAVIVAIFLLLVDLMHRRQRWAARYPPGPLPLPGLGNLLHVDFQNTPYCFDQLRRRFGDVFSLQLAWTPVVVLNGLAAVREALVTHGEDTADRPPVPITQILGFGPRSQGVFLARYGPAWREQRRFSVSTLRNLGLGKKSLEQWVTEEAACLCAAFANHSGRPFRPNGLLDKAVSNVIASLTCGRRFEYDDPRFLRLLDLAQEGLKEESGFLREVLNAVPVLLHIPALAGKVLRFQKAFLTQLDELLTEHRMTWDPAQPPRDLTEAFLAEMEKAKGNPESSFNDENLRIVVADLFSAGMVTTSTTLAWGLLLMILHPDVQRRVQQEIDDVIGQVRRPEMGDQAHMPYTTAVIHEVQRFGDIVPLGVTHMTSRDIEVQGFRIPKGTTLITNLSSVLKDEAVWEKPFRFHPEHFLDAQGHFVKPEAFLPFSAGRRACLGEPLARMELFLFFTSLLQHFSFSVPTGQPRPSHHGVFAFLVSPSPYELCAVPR

O=[N+]([O-])c1cccc(Cl)c1Cl
inactive: Potency [1] | outcome [2] | Potency [3] | Potency [4] | Potency [5] | Potency [6] | Potency [7]

COc1cc(C(C)(C)C)c(O)c(C(C)(C)C)c1
inactive: Potency [1] | outcome [2] | Potency [3] | Potency [4] | Potency [5] | Potency [7]

O=C(NN1CCCC1)NS(=O)(=O)c1ccc(Cl)cc1
inactive: Potency [1] | outcome [2] | Potency [3] | Potency [4] | Potency [5] | Potency [7]

O=C1c2cccc(O)c2C(=O)c2c(O)cc(CO)cc21
inactive: outcome [2] | Potency [3] | Potency [4] | Potency [5] | Potency [7]
active: Potency [1] 38.6 µM | Potency [6] 8.63 µM

CCCCCCCCCCCCCCC1CO1 (stereo not given)
inactive: Potency [1] | outcome [2] | Potency [3] | Potency [4] | Potency [5] | Potency [6] | Potency [7]

CCCCCCCCC(CO)CCCCCC (stereo not given)
inactive: Potency [1] | outcome [2] | Potency [3] | Potency [4] | Potency [5] | Potency [7]

CCOc1ccc(NC(=O)CC(C)=O)cc1
active: Potency [7] 35.6 µM
inactive: Potency [1] | outcome [2] | Potency [3] | Potency [4] | Potency [5] | Potency [6]

CCCC(=O)OCC
inactive: Potency [1] | outcome [2] | Potency [3] | Potency [4] | Potency [5] | Potency [7]

COCCO
inactive: Potency [1] | outcome [2] | Potency [3] | Potency [4] | Potency [5] | Potency [6] | Potency [7]

CCCCCCCCCCCCCCCCCBr
inactive: activity change, negative = cytotoxicity [1] 1.63% [at 19 µM] | caspase activation [2] 0.0731% [at 19 µM] | activity change, negative = cytotoxicity [3] 6.07% [at 19 µM] | caspase-3/7 activation [4] -0.258% [at 19 µM] | activity change, negative = cytotoxicity [5] 2.8% [at 19 µM] | activation [6] 1.46% [at 19 µM] | activity change, negative = inhibition [7] -1.15% [at 23.6 µM]

CC(=O)/C=C/C1C(C)=CCCC1(C)C (stereo not given)
inactive: Potency [1] | outcome [2] | Potency [3] | Potency [4] | Potency [5] | Potency [6] | Potency [7]

CN(C)CCCNCCCN
active: Potency [7] 70.7 µM
inactive: Potency [1] | outcome [2] | Potency [3] | Potency [4] | Potency [5]

CC1CCc2cc(F)cc3c(=O)c(C(=O)O)cn1c23 (stereo not given)
inactive: Potency [1] | outcome [2] | Potency [3] | Potency [4] | Potency [5] | Potency [7]

Cc1ccc(C(C)c2ccc(C)c(C)c2)cc1C
inactive: Potency [1] | outcome [2] | Potency [3] | Potency [4] | Potency [5] | Potency [7]

Cn1c(NCCN(CCO)CCCc2ccc([N+](=O)[O-])cc2)cc(=O)n(C)c1=O
inactive: Potency [1] | outcome [2] | Potency [3] | Potency [4] | Potency [5] | max activation [8] -2.3% | Potency [9] | Potency [10]

O=C(Cl)c1c(Cl)cccc1Cl
inactive: Potency [1] | outcome [2] | Potency [3] | Potency [4] | Potency [5] | Potency [6] | Potency [7]

COC(=O)C(C)=O
inactive: Potency [1] | outcome [2] | Potency [3] | Potency [4] | Potency [5] | Potency [6] | Potency [7]

Cc1occc1S
inactive: Potency [1] | outcome [2] | Potency [3] | Potency [4] | Potency [5] | Potency [7]
active: Potency [6] 61.1 µM

CC[C@@H]1C[C@H](N(Cc2cc(C(F)(F)F)cc(C(F)(F)F)c2)C(C)=O)c2cc(C(F)(F)F)ccc2N1C(=O)OC(C)C
active: Potency [6] 0.77 µM
inactive: Potency [1] | outcome [2] | Potency [3] | Potency [4] | Potency [5] | Potency [7]

CCCCC(CC)(CO)CO
inactive: Potency [1] | outcome [2] | Potency [3] | Potency [4] | Potency [5] | Potency [7]

CC(C)CCCC(C)CCO (stereo not given)
inactive: Potency [1] | outcome [2] | Potency [3] | Potency [4] | Potency [5] | Potency [6] | Potency [7]

NCc1ccccc1
inactive: Potency [1] | outcome [2] | Potency [3] | Potency [4] | Potency [6]
active: Potency [7] 31.7 µM

CCN1CCC[C@H]1CNC(=O)c1c(OC)ccc(Br)c1OC
inactive: Potency [1] | outcome [2] | Potency [3] | Potency [4] | Potency [6] | max activation [8] 7.68% | Potency [9] | Potency [10]

CCN(CC)C(C)=O
inactive: Potency [1] | outcome [2] | Potency [3] | Potency [5] | Potency [6]

O=C(C(=O)c1ccc(Br)cc1)c1ccc(Br)cc1
inactive: activity change, negative = cytotoxicity [1] -1.5% [at 19 µM] | caspase activation [2] -0.0549% [at 19 µM] | activity change, negative = cytotoxicity [3] 1.57% [at 19 µM] | caspase-3/7 activation [4] 0.394% [at 19 µM] | activation [6] 1.54% [at 19 µM] | activity change, negative = inhibition [7] 1.74% [at 23.6 µM]

CC1=CC(=O)/C(=C(/C)O)C(=O)O1
inactive: Potency [1] | outcome [2] | Potency [3] | Potency [4] | Potency [6] | Potency [7]

CCCCOc1cc(C(=O)OCCN(CC)CC)ccc1N
inactive: Potency [1] | outcome [2] | Potency [3] | Potency [4] | max activation [8] -4.73%

O=C1[C@H](CC[C@H](O)c2ccc(F)cc2)[C@@H](c2ccc(O)cc2)N1c1ccc(F)cc1
inactive: Potency [1] | outcome [2] | Potency [4] | max activation [8] -2.85% | Potency [9] | Potency [10]
active: Potency [3] 29.8 µM | Potency [7] 30.9 µM

Nc1ccc(C(=O)N2CC3CC(CN(Cc4ccccc4)C3)C2)cc1
inactive: Potency [1] | outcome [2] | Potency [3] | Potency [4] | Potency [6]

S=C(S)NCCNC(=S)S
inactive: Potency [1] | outcome [2] | Potency [3] | Potency [4] | Potency [6] | Potency [7]
